Data from PubChem BioAssay AID618 (Sanford-Burnham Center for Chemical Genomics, 2007).
About 540 (0.62%) of roughly 87,000 compounds were called active. The sample holds actives, similar compounds and a random draw of the others, so the mix is not that of the screen. The rule behind the calls is not given here. Entries with a potency or affinity are not part of this list.

Experiment: MT1-MMP gene expression reporter suppression – cell-based, luciferase reporter, luminescence (AID 618);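 note: actives suppress MT1-MMP promoter-driven transcription so potencies describe inhibitors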
Conditions: MT1-MMP promoter luciferase reporter cells

outcome, inactive:
Brc1ccc2nc(CSc3ncn[nH]3)cn2c1, O=C(Cn1nc(C(=O)O)c2ccccc2c1=O)NCCC1=CCCCC1, CSc1sc(C(=O)O)c2c1C(=O)CCC2, O=S(=O)(c1ccc2c(c1)OCCO2)N1CCN(c2nc3ccccc3s2)CC1, CCC(C)NS(=O)(=O)c1ccc(NC(=O)c2c(-c3ccccc3)noc2C)cc1 (stereo not given), Cc1nc2sc(C(c3cccs3)N3CCN(c4cccc(Cl)c4)CC3)c(O)n2n1 (stereo not given), CC(C)(C)C1CCc2c(sc(NC(=O)CSc3ncn[nH]3)c2C#N)C1 (stereo not given), Cc1nn2cc(-c3ccccc3)nc2[nH]c1=O, CCCc1cc(C(=O)Nc2nnc(C)s2)cs1, COc1ccc(-c2c(C)n([O-])c3c([n+]2=O)CCCC3)cc1, Cc1nc(SCC(N)=O)[nH]c(=O)c1Cc1ccc(OC(C)C)cc1, O=S(=O)(Nc1cccc2c1ccc1cccn12)c1cccs1, CCOC(=O)c1c(C)oc2cc3c(C(=O)OCC)c(C)oc3cc12, Cc1cnc(NC(=O)c2cc3c(s2)CCCC3)s1, COc1ccc(OC)c(C(C)NC=O)c1 (stereo not given), O=C(CSc1ncnc2ccccc12)N1CCN(c2ccccc2)CC1, Nc1ccc(Oc2ccc([N+](=O)[O-])cc2[N+](=O)[O-])cc1, CCOCCOC(=O)CCSc1n[nH]c(=O)[nH]c1=O, O=C(OC1CCOC1=O)c1ccc(-c2nc3ccccc3s2)s1 (stereo not given), CN(C)c1ccc(NC(=O)CN2CCC(C(=O)c3ccc(F)cc3)CC2)cc1, COc1ccccc1NC(=O)CSc1nccc(=O)[nH]1, c1ccc(-c2noc(CSc3nnc(Cc4cccs4)n3-c3ccccc3)n2)cc1, CC(=O)Nc1ccc(S(=O)(=O)N2CCC(c3nc4ccc(C)cc4[nH]3)CC2)cc1, CC(=O)NCCOc1cccc(OCCNC(C)=O)c1, Cc1nnc(C)n1/N=C/c1ccc2c(c1)OCCO2, CCC1Oc2ccccc2N(CC(=O)Nc2ccc(OC)cc2OC)C1=O (stereo not given), COCC(C)n1c(C)cc(C(=O)COC(=O)c2n[nH]c3ccccc23)c1C (stereo not given), CCOC(=O)C1CCCCN1C(=O)CCc1c(C)nc2ncnn2c1C (stereo not given), O=C(Nc1ccccc1C(=O)NCCCn1ccnc1)c1ccccc1, CCCCN1Cc2cc(C(=O)c3cc(F)ccc3O)cnc2NC1=O, Cc1nc2ccccc2c(=O)n1C1CCCCCC1, Cc1nc2cc(-c3cccc(F)c3)nn2c(C)c1CCC(=O)N1CCN(c2ccccn2)CC1, Cc1cc(C)nc(Sc2ccc3nnc(C(F)(F)C(F)(F)C(F)(F)F)n3n2)n1, N#CC1=C(N)Oc2cc3ccccc3cc2C1c1cccnc1 (stereo not given), CCCC(=O)c1ccc(N2CCOCC2)c(F)c1, NS(=O)(=O)c1ccc(NS(=O)(=O)c2cccs2)cc1, Cc1cc(N)n2nc(C)c(-c3ccccc3)c2n1, COc1ccc(-c2nsc3c(N4CCN(S(=O)(=O)c5ccccc5)CC4)ncnc23)cc1, Cc1cc(OCC(=O)N2CCc3ccccc3C2)c2c(-c3ccccc3)cc(=O)oc2c1, Cc1ccccc1/C=C1\CCCc2ccccc2C1=O, CCCCOc1ccc(CN2CCCCC2)cc1, C=CCn1c(SCC(=O)c2ccccc2)nnc1-c1cc2ccccc2o1, COc1ccc(-c2nc(C#N)c(N3CCOCC3)o2)cc1OC, N#Cc1c(NC(=O)CSc2nc(N)cc(=O)[nH]2)sc2c1CCCCCC2, COc1ccc2oc(=O)c(-c3nc(C)cs3)cc2c1, COc1cc(C(N)=O)ccc1OCc1ccccc1, Cc1noc(NS(=O)(=O)c2ccc(NC(=O)CSc3nc4ccccc4[nH]3)cc2)c1C, Oc1ccccc1-c1cc(-c2cccc(F)c2)n[nH]1, CCc1cc(=O)oc2cc(OCC(=O)N3CCc4ccccc43)ccc12, CC(=O)c1cccc(NC(=O)N2CCCC2C(=O)NCc2ccc(F)cc2)c1 (stereo not given), O=c1cc(CSc2nnnn2-c2ccccc2)nc2nc[nH]n12, Cc1nc(CSc2nc3[nH]ncc3c(=O)n2-c2ccccc2)cs1, Cc1ccc2nc(-c3ccccn3)oc2c1, Cc1ccc(N=Cc2ccc(N(C)C)cc2)cc1, Cc1nn(C)cc1C=NCCOCc1ccccc1, COc1ccc(C(=O)c2ccccc2)c(O)c1, O=C(Nc1ccc(F)cc1)c1ccccc1F, CCOC(=O)CSc1nnc(N)s1, Nc1ccc2c(c1)-c1ccccc1S(=O)(=O)N2, Cc1ccc2nc3n(c(=O)c2c1)CCCCC3, CNc1cc(C)nc(-n2nc(C)cc2C)n1, O=C(O)c1c2c(nc3ccc(F)cc13)CCC2, FC(F)(F)c1cc(-c2ccco2)nc(-n2cnc3ccccc32)n1, COc1cc(OC)cc(C(=O)Nn2c(C)nc3ccccc3c2=O)c1, Cc1cc(C)c(S(=O)(=O)N2CCC(C(=O)NCc3ccco3)CC2)c(C)c1, CCOc1ccc(NC(=O)c2cnccn2)cc1, CCC1=C2CC[C@H]3C(=O)N(c4ccccc4)C(=O)[C@H]3[C@H]2[C@@]2(Cc3ccccc3)C(=O)N(CC(=O)OC)C(=O)N2C1=O, CSc1cc(-c2ccc(Cl)cc2)n(Cc2ccccc2)c(=O)c1C#N, Cc1cc(C)n(CC(O)Cn2ccc3ccccc32)n1 (stereo not given), CC(C)CN1C(=O)c2ccc(NC(=O)c3cccs3)cc2C1=O, Cn1cccc1Cc1nnc(SCC(=O)N2CCc3ccccc32)n1-c1ccc(F)cc1, O=C(NC1CCCCC1)NC1(C(=O)N2CCN3CCCC3C2)CCCCC1 (stereo not given), CCCn1c(=S)[nH]c2cc(OC)c(OC)cc2c1=O, O=C(CC(Nc1ccc(Cl)cc1)C(=O)O)c1ccccc1 (stereo not given), Cn1c(SCC(=O)N2CCOCC2)nc(O)cc1=O, C=CCn1c(=O)c2ccccc2n2c(SCc3csc(-c4ccccc4)n3)nnc12, Cc1cc(C(=O)CN2C(=O)c3ccccc3C2=O)c(C)n1Cc1cccs1, O=C(Nc1ccc(N2CCOCC2)cc1)Nc1cnsn1, CC1=CC(C)(C)N(S(=O)(=O)c2ccc(F)cc2)c2ccc(C)cc21, COC(=O)C(C)Sc1ncnc2c1nnn2-c1ccc(F)cc1 (stereo not given), c1ccc(SCc2nc(-c3ccccn3)no2)cc1, Cc1cc2nc(NC3=NCN(CCCN4CCOCC4)CN3)nc(C)c2cc1C, CSc1nc2sc3c(c2c(=O)n1C)CCC(C)C3 (stereo not given), CC(C)(C)c1ccc(OCC(=O)Nc2ccc(-c3nc4cccnc4o3)cc2)cc1, CC(=O)c1ccc(NC(=O)C(C)Sc2nnnn2C)cc1 (stereo not given), O=C(OCc1nnc(-c2ccc(Cl)cc2)o1)c1ccc(=O)n(Cc2ccccc2)n1, CCN=c1scc(C)n1/N=C/c1ccsc1, CCCCS(=O)(=O)/C=C\C1C2C=CC(C2)C1S(=O)(=O)CCCC (stereo not given), CCc1nnc2n1N=C(c1ccc(OC)cc1)CS2, Cn1c(NC(=O)CC(C)(C)C)cc(=O)n(C)c1=O, Cc1cc(N2CCOCC2)nc(SCC(=O)c2ccccc2)n1, O=S(=O)(c1ccc(N2CCC(c3ccc(Cl)cc3)=N2)cc1)N(CCO)CCO, O=C(NC1CC1)c1cc2c(s1)-c1ccccc1OC2, CN(C(=O)c1ccco1)c1nnc(C23CC4CC(CC(C4)C2)C3)s1, Cc1cc(NC(=O)CSc2nc3c(sc4ccccc43)c(=O)n2CCc2ccccc2)n[nH]1, O=S(=O)(c1ccc(S(=O)(=O)N2CCCC2)cc1)N1CCCCCC1, O=S(=O)(Nc1nnc(-c2ccccc2)s1)c1ccc(Cl)cc1, CC1=C(C(=O)OCc2ccccc2)C(c2ccco2)C2=C(CC(C)(C)CC2=O)N1 (stereo not given), CCOc1c(S(=O)(=O)N2CCCC2)ccc(Cl)c1Cl, O=C1C2CC=C(Cl)CC2C(=O)N1CCc1ccccc1 (stereo not given), O=C(/C=C/Nc1cccc([N+](=O)[O-])c1)c1cccs1, Cc1cccc(OCCn2c(=O)sc3ccccc32)c1, CN1CCN(c2ccccc2NC(=O)c2ccc(-c3ccccc3)cc2)CC1, CCSC1=C(C#N)C(c2ccc(C)s2)CC(=O)N1 (stereo not given), COC(=O)c1ccc(-c2nc3ccc(C)cc3o2)cc1

outcome, active:
O=S(=O)(c1ccc2c(c1)C(=NO)c1cc(S(=O)(=O)N3CCCCC3)ccc1-2)N1CCCCC1, Cc1cccc(-c2noc(-c3ccc(F)cc3)n2)c1, CC1(C)CC(=O)C2=C(C1)OC1=C(C(=O)CC(C)(C)C1)C2c1ccc(O)cc1O, Cc1ccc(-c2nc(-c3ccccn3)no2)cc1Cl, O=C(N1CCN(c2ccccn2)CC1)N1c2ccccc2Sc2ccccc21, Cc1nc2c(ccc3nc(NC(=O)c4ccc5c(c4)OCCO5)sc32)s1, Cc1ccc2nc(NC(=O)c3cccs3)sc2c1, Cc1cc(C)cc(C(=O)N2CC(=O)Nc3ccccc32)c1, Cc1nc2ccccc2n1-c1nc(-c2ccco2)cc(C(F)(F)F)n1, CC(=O)N1c2ccccc2N(Cc2ccc(C)cc2C)C(=O)C1(C)C
